In all, about 53,000 compounds went through this assay and about 900 (1.7%) showed an effect of 50% or more. This is one part of a sample in which strong results are shown more often than they occur.
Each compound was assayed on Mycobacterium tuberculosis (assay: Cornell - Phenotypic assay to identify agents that inhibit growth of Mycobacterium tuberculosis). Settings: 10 mM as filed; unlikely as a test dose.
Type: functional
Design: scale not given: direction of the effect not stated beside the values

Row | Structure (SMILES) | Percent Effect [%]
1 | CC(C)c1cc(=O)[nH]c(-n2nc(C3CC3)cc2N)n1 | 108.3
2 | CCCn1nnc(NCc2ccc(-c3ccc(Br)cc3)o2)n1 | 31.95
3 | O=C(O)COc1ccccc1CN1CCCC1c1ccncn1 (stereo not given) | -19.71
4 | O=S(=O)(NC1CCCCC12OCCO2)c1cc(F)cc(F)c1 (stereo not given) | 56.69
5 | O=C(CSC1CCc2ccccc2NC1=O)NC1CC1 (stereo not given) | -0.1015
6 | COC(=O)C(NC(=O)C(C)C)c1cc(F)ccc1F (stereo not given) | 35.55
7 | CCCn1nnnc1CN(c1ccc(N2CCOCC2)cc1)C(C)C | 100.7
8 | CCN1c2ccc(-c3cncn3CCCn3ccnc3C)cc2CC1C.Cl (stereo not given) | 54.49
9 | O=C(NCc1ccco1)[C@H]1COC[C@H]2CN(Cc3ccoc3)C[C@H]21.O=C(O)C(F)(F)F | -10.46
10 | COc1coc(C(=O)Nc2nc(-c3cccnc3)cs2)cc1=O | 11.19
11 | COC1COC2(CCN(Cc3ccccc3F)CC2)C1.O=C(O)C(F)(F)F (stereo not given) | 10.15
12 | CCOC(=O)c1n[nH]cc1-c1cncn1CCCn1nc(C)cc1C.Cl | 25.38
13 | Cn1nccc1-c1cccc(CC2CCN(S(C)(=O)=O)C2)n1 (stereo not given) | 50.09
14 | CNc1nc2c(s1)C(c1cccc(Cl)c1Cl)CC(=O)N2 (stereo not given) | 35.33
15 | Fc1cccc(Cl)c1CNCCOc1ccccn1 | 41.65
16 | O=C(O)C(F)(F)F.O=C(c1ccccc1F)N1CCC2(CC1)CC(Oc1ccccn1)CO2 (stereo not given) | 20.39
17 | O=C(COc1ccc2c(c1)CCC2)N1CCCC(n2cccn2)C1 (stereo not given) | -23.81
18 | O=C1CCC(c2nc(C3CCN(C(=O)C4CC4)CC3)no2)N1 (stereo not given) | 13.14
19 | Fc1cccc(CN2CCC(c3noc(-c4ccncc4)n3)CC2)c1F | 8.868
20 | COc1ccc(C)cc1CN1CCC(c2cc3ncccc3cn2)CC1.Cl | 102.1
21 | CC(=O)N1CCN(c2cnccn2)CC(CO)C1 (stereo not given) | 10.91
22 | CCOc1cccc(COC(=O)c2cc(C)on2)n1 | 56.01
23 | NC(=O)C1CN(C(=O)Nc2cc(Cl)cc(Cl)c2)CCO1 (stereo not given) | 103.4
24 | Cc1ncc(C(=O)N2CC(C(=O)N3CCOCC3)C2)c(C)n1 | -7.514
25 | COCCN(C)C(C(=O)O)c1ccc(Cl)c(F)c1 (stereo not given) | -23.65

Row | Structure (SMILES) | Percent Effect [%]
26 | CCc1nccn1C1CCCN(C(=O)c2c(C)nsc2NC)C1 (stereo not given) | -1.736
27 | CCS(=O)(=O)NCC(=O)NC(c1cc(C)sc1C)C(C)C (stereo not given) | 24.3
28 | c1cnc(N2CCOCC3(CCCN(c4nncs4)C3)C2)cn1 (stereo not given) | -8.424
29 | Cc1cc(C(=O)Nc2n[nH]c(C3CC3)n2)c2c(C)nn(C)c2n1 | 11.85
30 | COc1ccccc1CNc1ncc(-c2cc(C)no2)c(C(C)C)n1 | 6.538
31 | Cc1nc2c(c(C)c1CC(=O)Nc1ccnn1C(C)C)c(=O)[nH]n2C | -6.05
32 | CCC(C(=O)NCCc1nc(C)cc(C(F)(F)F)n1)n1cccn1 (stereo not given) | -40.59
33 | Cc1ccc(N2CCN(c3ccccc3C)CC2C)nn1 (stereo not given) | 29.54
34 | O=C(C1CCOC1)N1C[C@@H]2CCN(C(=O)c3cscn3)[C@@H]2C1 (stereo not given in full) | -35.62
35 | Cc1cccc(C2(O)CCN(Cc3ccccc3N3CCCC3)CC2)c1 | 33.4
36 | O=S(=O)(Nc1ccc(N2CCOCC2)cc1)c1cccc(F)c1 | 107.6
37 | O=C(CCn1ccc(=O)[nH]c1=O)N1CCC(Oc2ncccc2Cl)CC1 | 20.85
38 | Cc1cccc(CNC(=O)CC2CCN(C(=O)C(C)C)CC2)n1 | -31.48
39 | O=C(NC1CC1)[C@H]1CN(Cc2ccccc2)C[C@@H]1C(=O)c1ccccc1 | 30.86
40 | COCCn1ccc2c(NC(=O)c3n[nH]c4c3CCC4)cccc21 | 61.23
41 | CC(=O)NCC1CCN(c2ccnc3ccc(Br)cc23)CC1 | 9.267
42 | Cc1ccc(N(C)[C@@H]2CC[C@@H]3CN(C(=O)C4CCOCC4)C[C@@H]32)nn1 | -1.727
43 | Cc1noc(C)c1-c1nc(N(C)C)ncc1-c1cnccn1 | -5.73
44 | Fc1ccc(F)c(CN2CCC(c3cnccn3)CC2)c1 | -8.862
45 | Cc1cc(C)n(C2CCN(S(=O)(=O)N3CCOCC3)CC2)n1 | -10.91
46 | C=C/C=c1\c(=C/C)oc2c(NCc3ccccc3)nc(CC)nc12 | 44.26
47 | COC(=O)CC(c1ccc(OC)c(OC)c1OC)c1c(O)n[nH]c1C (stereo not given) | 39.76
48 | CCCn1nccc1C(=O)Nc1ncc(C)s1 | 29.79
49 | CCC(C)(C)n1nnnc1C(c1cccs1)N1CCCCC1 (stereo not given) | 33.43
50 | Cc1cccc(-c2noc(CN3CC(n4cc(C)cn4)C3)n2)c1 | 51.38

Row | Structure (SMILES) | Percent Effect [%]
51 | N#Cc1c(Cl)nsc1NCc1ccc(N2CCSCC2)cc1 | 23.04
52 | CC(=O)N1CCC[C@@H](NCc2c[nH]c3ccccc23)[C@@H]1c1ccc(C)s1.Cl | 66.32
53 | CNC(=O)C1CN(C(=O)c2cccs2)CCN(S(C)(=O)=O)C1 (stereo not given) | 18.15
54 | Cc1cn2c(n1)CCC(NC(=O)CNS(C)(=O)=O)C2 (stereo not given) | -12.28
55 | COc1cccc(S(=O)(=O)CCN2CCCN(C(C)=O)CC2)c1 | 16.19
56 | CC(C)c1nn(C)c(N(C)C)c1CNC1CCCCNC1=O (stereo not given) | 91.87
57 | CC(C)c1nn(C)c(N(C)C)c1CNCC(O)COc1ccccc1 (stereo not given) | 51.29
58 | O=C(Cc1c[nH]c2ccccc12)N1CCN(C(=O)c2ccoc2)CC1 | -1.862
59 | CC(C)C[C@H](N)COc1cccc(F)c1Oc1ccccc1 | 5.347
60 | CC(C)[C@H]1CN(Cc2ccncc2)C[C@@H]1NC(=O)C1(C#N)CCOCC1 | 8.101
61 | COCCN1CC2(CCN(C(=O)c3ccno3)CC2)c2ccccc21.O=C(O)C(F)(F)F | -25.4
62 | O=C(NCc1ccc(F)cc1)N1CCC(C2OCCO2)CC1 | 9.763
63 | COCC(C)NC(=O)NCCCc1cc(N)n(-c2ccccc2)n1 (stereo not given) | 4.106
64 | Cc1ccc(-c2cc(C(=O)NC(C)C(=O)N3CCCCC3)on2)cc1 (stereo not given) | 17.57
65 | Cc1nn(C)cc1S(=O)(=O)N[C@@H]1CCC[C@@H](N2CCCC2)[C@@H]1O | 19.92
66 | COCc1cc(CNCc2c(C)n(CC(C)C)c3ccccc23)n[nH]1 | 48.01
67 | Cl.NC(CC1CCCC1)c1ccccc1 (stereo not given) | 23.09
68 | COCCN1CCC(CNC(=O)C2(c3ccc(Br)cc3)CCCC2)C1 (stereo not given) | 15.91
69 | O=C(Cc1noc2ccccc12)N1CCCC1c1noc(C2CC2)n1 (stereo not given) | 0.3643
70 | CC(=O)Nc1nc(SCc2ccc3c(c2)OCO3)ns1 | 6.348
71 | Cc1cnc(CCNC(=O)NCCc2ccc(O)cc2)s1 | 16.98
72 | Cc1nc(NCC2CCOCC2)cc(C2CCN2S(C)(=O)=O)n1 (stereo not given) | 10.58
73 | Cc1noc(C)c1-c1ccc(C2CCCN2C(=O)c2cnn(C)c2)nc1 (stereo not given) | 1.498
74 | CCCN(CC1COc2ccccc2O1)C(=O)CCN1C(=O)CCC1=O (stereo not given) | 17.77
75 | COc1ccc(-c2nc(CN3CC(n4cccn4)C3)no2)cc1 | 15.06

Row | Structure (SMILES) | Percent Effect [%]
76 | CC(C)CC(=O)Nc1ccccc1Oc1ccsc1C(=O)O | 8.037
77 | CCC(=O)N1C[C@@H](C(=O)NC)[C@H](c2ccnc(N3CCCC3)n2)C1.Cl | 24.83
78 | Cc1nc(C2CCCN(C(=O)c3cc(Cl)c4c(c3)OCO4)C2)no1 (stereo not given) | 12.39
79 | Cc1cc(-c2cnc(NC3CCCCC3)nc2-c2ccco2)on1 | 97.15
80 | Cc1nn(C)cc1-c1cc(C(F)(F)F)nc(NC2CCCCC2)n1 | 22.2
81 | COc1cccc([C@@H]2CCN(Cc3cn(C)c4ccccc34)C[C@H]2O)c1 | -6.919
82 | COc1ccc2nnc(C(=O)NCC3CCCC3)nc2c1 | 39.03
83 | COc1ccccc1NC(=O)c1cnc(C2CCN(C(C)=O)C2)nc1C (stereo not given) | 26.28
84 | CC(C)c1nc(C2CCCN2CCCc2nc3ccccc3o2)no1 (stereo not given) | 73.44
85 | CCC(=O)N1CCCCC1c1nc(O)c2c(n1)CN(S(=O)(=O)CC)CC2 (stereo not given) | 9.253
86 | CC(NC(=O)NCCNc1ccccn1)c1cccs1 (stereo not given) | -14.12
87 | CCC1CCCCN1C(=O)Cn1nc(-c2cc(C)oc2C)cc(N)c1=O (stereo not given) | 52.47
88 | Cn1c(NC(=O)CNC(=O)C2CC2)nc2cc(Cl)ccc21 | -3.36
89 | Cc1ccc(OCCN2CCC(c3nc(C)n4c(C)csc34)CC2)cc1 | 54.47
90 | CS(=O)(=O)N1CCC(OCCCc2ccccc2)C1 (stereo not given) | 18.05
91 | Cc1nc(-c2ccc(CO)cc2)cc(C2CCNCC2)n1.Cl | 12.1
92 | CCOc1ccc(NC(=O)c2oc(CC)cc2C)cc1CO | 34.25
93 | COCCNC(=O)c1cc2c(c3ccccc3n2C)n1C(=O)N(C)C | 18.89
94 | CCc1nc(CN(C)Cc2nnc(-c3cccs3)o2)cs1 | 57.32
95 | Cc1ccc(C(=O)N2CC(=O)N(Cc3ccco3)CC(O)C2)cc1 (stereo not given) | 7.151
96 | O=C(c1nnn(-c2ccc(C(F)(F)F)cc2)n1)N1CC(O)C1 | 30.38
97 | CNC(=O)CN1CCN(C(=O)Nc2ccc(Cl)cc2F)CC1 | -7.252
98 | Cc1nc2c(Nc3cccc(C#N)c3)nc(N)nc2n1C | 106.8
99 | Cc1ccccc1CN1CCC(NCC2CNc3ccnn3C2)CC1 (stereo not given) | 54.71
100 | O=C(O)CC(O)(CC(=O)O)C(=O)O.c1ccc([C@@H]2CN(Cc3ccncc3)C[C@H]2c2cc[nH]n2)cc1 | 17.96

Source: ChEMBL document CHEMBL3988442, “University of Dundee, Small-Polar-MMV Screening Library” (2021)
